We go through three compounds from ChEMBL document CHEMBL2218924, “A broad activity screen in support of a chemogenomic map for kinase signalling research and drug discovery” (Biochem J, 2013).

Test [1] has as its target Homeodomain-interacting protein kinase 3 (Homo sapiens) (UniProt Q9H422). Particulars: at 10 µM; call rule not given here.
Test [2] has as its target T1, Serine/threonine-protein kinase haspin (Homo sapiens) (UniProt Q8TF76).
T1 sequence (whole entry): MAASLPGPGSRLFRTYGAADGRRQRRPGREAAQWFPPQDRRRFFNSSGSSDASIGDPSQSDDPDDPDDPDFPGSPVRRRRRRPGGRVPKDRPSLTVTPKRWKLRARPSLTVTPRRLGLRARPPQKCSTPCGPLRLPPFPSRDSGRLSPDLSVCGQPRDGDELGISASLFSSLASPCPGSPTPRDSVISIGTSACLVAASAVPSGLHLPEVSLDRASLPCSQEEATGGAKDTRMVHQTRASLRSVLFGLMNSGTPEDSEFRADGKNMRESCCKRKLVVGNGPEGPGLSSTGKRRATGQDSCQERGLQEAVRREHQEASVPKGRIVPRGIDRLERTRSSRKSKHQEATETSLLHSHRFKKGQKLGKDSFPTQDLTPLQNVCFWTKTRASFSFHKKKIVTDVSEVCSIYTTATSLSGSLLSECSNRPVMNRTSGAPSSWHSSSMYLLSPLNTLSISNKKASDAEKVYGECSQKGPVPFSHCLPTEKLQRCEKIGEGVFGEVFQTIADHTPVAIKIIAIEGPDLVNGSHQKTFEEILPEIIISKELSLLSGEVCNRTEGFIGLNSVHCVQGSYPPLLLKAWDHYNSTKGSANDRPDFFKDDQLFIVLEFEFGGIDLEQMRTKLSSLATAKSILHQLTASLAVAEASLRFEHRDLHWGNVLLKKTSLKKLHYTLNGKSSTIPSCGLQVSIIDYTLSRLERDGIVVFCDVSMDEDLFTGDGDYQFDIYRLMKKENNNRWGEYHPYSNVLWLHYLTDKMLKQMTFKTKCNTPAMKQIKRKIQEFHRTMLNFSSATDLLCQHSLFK
Particulars: at 1 µM.

The target of test [3] is T1, Serine/threonine-protein kinase haspin (Homo sapiens). Particulars: at 10 µM.
Test [4] concerns the target Tyrosine-protein kinase HCK (Homo sapiens) (UniProt P08631). Particulars: at 1 µM.
The target is the same in test [5]. Particulars: at 10 µM.
For test [6] the target is unchanged. Particulars: at 1 µM. The source holds these as a separate data set.
Test [7] has the same target. Particulars: at 10 µM. The source holds these as a separate data set.
Test [8] deals with Insulin-like growth factor 1 receptor (Homo sapiens) (UniProt P08069). Particulars: at 1 µM.
Test [9] shares this target. As to conditions: at 10 µM.
Test [10] has as its target T2, Protein kinase C zeta type (Homo sapiens) (UniProt Q05513).
T2 sequence (whole entry): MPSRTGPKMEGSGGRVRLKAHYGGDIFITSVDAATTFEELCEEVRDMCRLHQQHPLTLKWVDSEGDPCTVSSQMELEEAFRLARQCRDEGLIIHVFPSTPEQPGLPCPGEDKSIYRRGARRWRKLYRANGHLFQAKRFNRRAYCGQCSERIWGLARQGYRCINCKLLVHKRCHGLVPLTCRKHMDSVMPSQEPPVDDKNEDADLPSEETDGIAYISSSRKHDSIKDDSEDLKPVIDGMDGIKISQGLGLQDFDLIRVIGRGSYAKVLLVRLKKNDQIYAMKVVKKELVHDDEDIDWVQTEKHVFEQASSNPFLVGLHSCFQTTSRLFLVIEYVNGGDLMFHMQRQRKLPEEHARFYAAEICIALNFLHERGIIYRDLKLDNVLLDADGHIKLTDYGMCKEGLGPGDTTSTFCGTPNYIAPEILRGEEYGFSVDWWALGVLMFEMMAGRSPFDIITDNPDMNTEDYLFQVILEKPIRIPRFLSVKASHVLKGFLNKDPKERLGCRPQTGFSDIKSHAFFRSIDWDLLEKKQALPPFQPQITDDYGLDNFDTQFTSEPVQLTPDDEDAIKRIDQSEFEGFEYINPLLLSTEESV
Particulars: at 10 µM.

The target of test [11] is Protein kinase C eta type (Homo sapiens) (UniProt P24723). As to conditions: at 1 µM.
Test [12] shares this target. As to conditions: at 10 µM.
Test [13] concerns the target Protein kinase C theta type (Homo sapiens) (UniProt Q04759). Particulars: at 1 µM.
Test [14] has the same target. Particulars: at 10 µM.
Test [15] deals with T3, Protein kinase C iota type (Homo sapiens) (UniProt P41743).
T3 sequence (whole entry): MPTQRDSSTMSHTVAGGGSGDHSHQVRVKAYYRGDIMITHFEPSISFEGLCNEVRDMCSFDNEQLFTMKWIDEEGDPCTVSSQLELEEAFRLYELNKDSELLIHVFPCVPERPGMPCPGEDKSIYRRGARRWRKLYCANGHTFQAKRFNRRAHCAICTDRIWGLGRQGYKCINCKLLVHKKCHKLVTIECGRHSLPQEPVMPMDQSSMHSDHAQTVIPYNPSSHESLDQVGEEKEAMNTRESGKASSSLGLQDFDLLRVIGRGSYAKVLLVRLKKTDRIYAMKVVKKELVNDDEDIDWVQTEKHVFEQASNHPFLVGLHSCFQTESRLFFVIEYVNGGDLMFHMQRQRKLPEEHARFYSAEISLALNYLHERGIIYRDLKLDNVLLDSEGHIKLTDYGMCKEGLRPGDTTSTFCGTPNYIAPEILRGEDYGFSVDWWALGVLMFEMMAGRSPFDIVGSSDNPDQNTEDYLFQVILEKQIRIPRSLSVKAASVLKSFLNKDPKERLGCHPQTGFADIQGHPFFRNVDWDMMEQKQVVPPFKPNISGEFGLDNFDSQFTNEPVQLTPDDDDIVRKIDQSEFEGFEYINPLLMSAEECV
As to conditions: at 1 µM.

Test [16] deals with T3, Protein kinase C iota type (Homo sapiens). Particulars: at 10 µM.
In test [17] the target is T4, Serine/threonine-protein kinase D1 (Homo sapiens) (UniProt Q15139).
T4 sequence (whole entry): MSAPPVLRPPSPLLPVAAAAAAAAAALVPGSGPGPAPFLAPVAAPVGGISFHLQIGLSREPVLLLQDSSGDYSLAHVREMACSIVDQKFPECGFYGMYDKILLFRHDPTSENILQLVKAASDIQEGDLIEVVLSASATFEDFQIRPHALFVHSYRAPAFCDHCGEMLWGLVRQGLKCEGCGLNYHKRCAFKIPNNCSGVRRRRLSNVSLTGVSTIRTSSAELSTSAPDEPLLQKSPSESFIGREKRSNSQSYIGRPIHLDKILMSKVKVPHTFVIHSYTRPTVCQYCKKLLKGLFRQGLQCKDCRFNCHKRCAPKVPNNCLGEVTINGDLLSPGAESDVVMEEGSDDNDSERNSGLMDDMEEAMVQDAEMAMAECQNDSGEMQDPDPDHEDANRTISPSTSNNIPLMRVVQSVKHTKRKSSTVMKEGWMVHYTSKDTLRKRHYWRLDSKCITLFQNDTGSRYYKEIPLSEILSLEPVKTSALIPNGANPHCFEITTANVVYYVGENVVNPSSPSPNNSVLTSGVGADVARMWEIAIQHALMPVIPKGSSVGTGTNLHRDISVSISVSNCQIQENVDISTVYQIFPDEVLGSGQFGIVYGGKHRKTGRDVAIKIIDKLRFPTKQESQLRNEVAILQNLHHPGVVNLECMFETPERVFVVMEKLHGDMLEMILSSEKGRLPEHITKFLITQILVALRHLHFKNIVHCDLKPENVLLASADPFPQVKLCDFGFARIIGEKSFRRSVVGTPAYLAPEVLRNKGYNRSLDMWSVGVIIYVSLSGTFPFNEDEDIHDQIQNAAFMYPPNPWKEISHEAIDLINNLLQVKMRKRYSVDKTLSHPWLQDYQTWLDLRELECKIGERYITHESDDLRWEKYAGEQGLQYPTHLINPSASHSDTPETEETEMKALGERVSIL
Particulars: at 1 µM.

Test [18] addresses T4, Serine/threonine-protein kinase D1 (Homo sapiens). Particulars: at 10 µM.
Test [19] has as its target T5, Serine/threonine-protein kinase D2 (Homo sapiens) (UniProt Q9BZL6).
T5 sequence (whole entry): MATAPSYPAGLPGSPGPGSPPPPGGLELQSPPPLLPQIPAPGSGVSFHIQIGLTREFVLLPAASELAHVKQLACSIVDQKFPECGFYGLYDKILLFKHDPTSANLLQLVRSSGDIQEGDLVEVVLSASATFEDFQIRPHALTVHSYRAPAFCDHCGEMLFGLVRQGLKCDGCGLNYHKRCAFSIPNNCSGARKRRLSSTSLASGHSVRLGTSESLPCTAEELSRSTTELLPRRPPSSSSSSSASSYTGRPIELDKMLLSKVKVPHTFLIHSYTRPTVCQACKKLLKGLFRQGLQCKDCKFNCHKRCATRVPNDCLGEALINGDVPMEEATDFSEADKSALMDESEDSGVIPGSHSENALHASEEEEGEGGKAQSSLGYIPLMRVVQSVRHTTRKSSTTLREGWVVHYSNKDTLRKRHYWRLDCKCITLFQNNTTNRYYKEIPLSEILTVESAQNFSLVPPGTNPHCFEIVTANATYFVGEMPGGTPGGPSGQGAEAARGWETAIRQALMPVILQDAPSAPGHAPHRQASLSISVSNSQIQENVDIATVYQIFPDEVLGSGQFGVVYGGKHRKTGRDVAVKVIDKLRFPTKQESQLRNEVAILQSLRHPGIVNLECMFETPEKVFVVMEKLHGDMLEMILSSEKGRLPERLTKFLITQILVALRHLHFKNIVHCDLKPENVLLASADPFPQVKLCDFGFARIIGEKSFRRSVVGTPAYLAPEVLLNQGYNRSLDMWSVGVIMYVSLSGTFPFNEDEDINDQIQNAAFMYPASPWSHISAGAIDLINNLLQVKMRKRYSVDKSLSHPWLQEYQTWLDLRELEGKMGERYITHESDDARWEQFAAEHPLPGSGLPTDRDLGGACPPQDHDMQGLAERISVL
Particulars: at 1 µM.

Test [20] has as its target T5, Serine/threonine-protein kinase D2 (Homo sapiens). As to conditions: at 10 µM.

Homeodomain-interacting protein kinase 3 (Homo sapiens), sequence (Q9H422 whole entry, looked up): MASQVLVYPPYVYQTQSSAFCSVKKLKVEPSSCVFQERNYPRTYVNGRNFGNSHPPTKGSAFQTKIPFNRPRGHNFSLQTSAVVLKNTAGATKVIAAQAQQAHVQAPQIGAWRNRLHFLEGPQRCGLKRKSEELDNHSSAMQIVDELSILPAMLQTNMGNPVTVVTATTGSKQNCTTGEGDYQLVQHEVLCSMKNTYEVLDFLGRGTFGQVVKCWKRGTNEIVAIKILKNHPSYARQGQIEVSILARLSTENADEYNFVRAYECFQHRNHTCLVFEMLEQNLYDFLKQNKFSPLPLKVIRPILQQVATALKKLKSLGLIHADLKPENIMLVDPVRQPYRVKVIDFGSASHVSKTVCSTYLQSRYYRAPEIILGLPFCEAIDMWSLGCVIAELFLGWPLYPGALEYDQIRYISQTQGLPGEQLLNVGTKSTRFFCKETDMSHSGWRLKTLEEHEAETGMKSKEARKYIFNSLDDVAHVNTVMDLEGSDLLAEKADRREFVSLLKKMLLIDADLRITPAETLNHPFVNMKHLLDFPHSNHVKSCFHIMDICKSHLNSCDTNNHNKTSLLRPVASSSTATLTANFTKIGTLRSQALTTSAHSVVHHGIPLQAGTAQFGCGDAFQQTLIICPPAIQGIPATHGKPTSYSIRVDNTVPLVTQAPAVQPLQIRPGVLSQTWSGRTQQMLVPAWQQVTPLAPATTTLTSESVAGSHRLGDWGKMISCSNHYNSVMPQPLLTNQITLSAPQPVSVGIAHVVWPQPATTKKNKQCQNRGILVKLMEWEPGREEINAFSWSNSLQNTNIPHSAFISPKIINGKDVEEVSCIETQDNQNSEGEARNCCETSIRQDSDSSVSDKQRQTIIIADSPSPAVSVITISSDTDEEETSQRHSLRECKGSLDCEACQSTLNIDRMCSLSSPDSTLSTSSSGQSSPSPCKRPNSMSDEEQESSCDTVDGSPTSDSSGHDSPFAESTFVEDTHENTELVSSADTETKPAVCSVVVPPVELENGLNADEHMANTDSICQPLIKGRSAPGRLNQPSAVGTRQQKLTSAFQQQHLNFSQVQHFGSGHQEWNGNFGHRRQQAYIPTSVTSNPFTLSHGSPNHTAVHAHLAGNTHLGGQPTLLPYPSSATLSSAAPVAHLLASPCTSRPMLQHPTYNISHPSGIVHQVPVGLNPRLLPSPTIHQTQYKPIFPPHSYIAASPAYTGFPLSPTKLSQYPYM
Insulin-like growth factor 1 receptor (Homo sapiens), sequence (P08069 31-736 limits assumed): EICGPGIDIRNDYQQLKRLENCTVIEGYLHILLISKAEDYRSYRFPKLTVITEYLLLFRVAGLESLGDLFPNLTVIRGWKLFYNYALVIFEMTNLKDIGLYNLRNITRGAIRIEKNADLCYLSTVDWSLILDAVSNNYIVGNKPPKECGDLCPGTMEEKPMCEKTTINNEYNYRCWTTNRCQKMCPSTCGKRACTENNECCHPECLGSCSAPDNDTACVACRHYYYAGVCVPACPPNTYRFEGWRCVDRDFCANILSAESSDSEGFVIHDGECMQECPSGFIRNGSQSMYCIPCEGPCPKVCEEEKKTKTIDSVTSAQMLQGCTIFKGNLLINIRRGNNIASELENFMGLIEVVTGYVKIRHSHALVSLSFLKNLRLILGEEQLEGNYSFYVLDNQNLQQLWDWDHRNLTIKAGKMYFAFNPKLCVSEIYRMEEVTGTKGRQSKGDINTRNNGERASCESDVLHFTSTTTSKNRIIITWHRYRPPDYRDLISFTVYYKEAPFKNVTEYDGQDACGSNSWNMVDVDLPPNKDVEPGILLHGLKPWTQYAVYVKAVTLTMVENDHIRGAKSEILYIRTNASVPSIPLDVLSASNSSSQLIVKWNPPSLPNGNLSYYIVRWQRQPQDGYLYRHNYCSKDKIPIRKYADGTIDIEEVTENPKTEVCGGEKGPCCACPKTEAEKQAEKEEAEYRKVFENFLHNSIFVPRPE
Insulin-like growth factor 1 receptor (Homo sapiens), sequence (P08069 741-1367 limits assumed): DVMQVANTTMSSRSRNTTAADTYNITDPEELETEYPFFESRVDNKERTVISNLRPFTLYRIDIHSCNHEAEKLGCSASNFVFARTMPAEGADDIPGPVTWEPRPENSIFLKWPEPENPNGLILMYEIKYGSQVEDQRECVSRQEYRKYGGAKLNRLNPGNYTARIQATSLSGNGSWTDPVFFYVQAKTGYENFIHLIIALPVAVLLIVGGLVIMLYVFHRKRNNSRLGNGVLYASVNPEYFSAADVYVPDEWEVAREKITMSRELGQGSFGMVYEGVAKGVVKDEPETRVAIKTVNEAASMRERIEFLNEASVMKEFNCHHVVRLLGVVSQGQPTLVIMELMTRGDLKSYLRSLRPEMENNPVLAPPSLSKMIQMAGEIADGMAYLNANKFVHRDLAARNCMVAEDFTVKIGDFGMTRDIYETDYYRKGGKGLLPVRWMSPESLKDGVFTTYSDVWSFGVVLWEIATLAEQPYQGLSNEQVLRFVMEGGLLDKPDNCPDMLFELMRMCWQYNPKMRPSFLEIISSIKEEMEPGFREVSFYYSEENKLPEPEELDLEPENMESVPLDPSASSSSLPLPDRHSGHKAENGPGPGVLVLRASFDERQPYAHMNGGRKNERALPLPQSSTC
Protein kinase C eta type (Homo sapiens), sequence (P24723 whole entry): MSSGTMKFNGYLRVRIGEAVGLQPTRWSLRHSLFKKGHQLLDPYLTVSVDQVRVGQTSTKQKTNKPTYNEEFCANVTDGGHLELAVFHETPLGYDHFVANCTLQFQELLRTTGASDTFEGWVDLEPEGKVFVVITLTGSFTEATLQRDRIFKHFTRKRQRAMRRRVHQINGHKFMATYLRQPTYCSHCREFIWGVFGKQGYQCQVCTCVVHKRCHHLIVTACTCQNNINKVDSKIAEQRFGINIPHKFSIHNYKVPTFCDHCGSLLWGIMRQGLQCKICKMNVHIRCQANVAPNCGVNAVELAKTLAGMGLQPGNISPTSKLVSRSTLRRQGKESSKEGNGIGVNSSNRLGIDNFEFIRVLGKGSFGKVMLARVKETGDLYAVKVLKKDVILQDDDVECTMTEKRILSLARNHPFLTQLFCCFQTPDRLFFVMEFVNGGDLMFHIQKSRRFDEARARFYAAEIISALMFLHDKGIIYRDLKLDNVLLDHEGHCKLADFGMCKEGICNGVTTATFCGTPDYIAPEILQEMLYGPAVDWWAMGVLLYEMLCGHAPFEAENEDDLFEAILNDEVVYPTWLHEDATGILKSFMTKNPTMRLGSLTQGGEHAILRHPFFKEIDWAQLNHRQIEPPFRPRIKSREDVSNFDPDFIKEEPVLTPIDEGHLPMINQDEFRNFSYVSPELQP
Tyrosine-protein kinase HCK (Homo sapiens), sequence (P08631 2-526 limits assumed): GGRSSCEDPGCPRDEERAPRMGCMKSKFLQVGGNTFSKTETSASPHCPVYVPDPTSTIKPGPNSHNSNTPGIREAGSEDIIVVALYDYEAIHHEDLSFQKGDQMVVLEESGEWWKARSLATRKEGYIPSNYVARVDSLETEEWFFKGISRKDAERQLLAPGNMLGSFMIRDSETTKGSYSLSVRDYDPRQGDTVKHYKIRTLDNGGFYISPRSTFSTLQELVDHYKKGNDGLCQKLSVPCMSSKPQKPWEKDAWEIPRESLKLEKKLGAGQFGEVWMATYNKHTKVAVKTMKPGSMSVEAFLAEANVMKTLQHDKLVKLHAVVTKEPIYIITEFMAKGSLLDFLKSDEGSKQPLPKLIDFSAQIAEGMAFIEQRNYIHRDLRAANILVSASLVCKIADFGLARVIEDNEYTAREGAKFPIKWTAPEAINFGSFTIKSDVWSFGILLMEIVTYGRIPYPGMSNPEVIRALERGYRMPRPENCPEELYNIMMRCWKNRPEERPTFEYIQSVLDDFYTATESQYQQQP
Protein kinase C theta type (Homo sapiens), sequence (Q04759 whole entry, looked up): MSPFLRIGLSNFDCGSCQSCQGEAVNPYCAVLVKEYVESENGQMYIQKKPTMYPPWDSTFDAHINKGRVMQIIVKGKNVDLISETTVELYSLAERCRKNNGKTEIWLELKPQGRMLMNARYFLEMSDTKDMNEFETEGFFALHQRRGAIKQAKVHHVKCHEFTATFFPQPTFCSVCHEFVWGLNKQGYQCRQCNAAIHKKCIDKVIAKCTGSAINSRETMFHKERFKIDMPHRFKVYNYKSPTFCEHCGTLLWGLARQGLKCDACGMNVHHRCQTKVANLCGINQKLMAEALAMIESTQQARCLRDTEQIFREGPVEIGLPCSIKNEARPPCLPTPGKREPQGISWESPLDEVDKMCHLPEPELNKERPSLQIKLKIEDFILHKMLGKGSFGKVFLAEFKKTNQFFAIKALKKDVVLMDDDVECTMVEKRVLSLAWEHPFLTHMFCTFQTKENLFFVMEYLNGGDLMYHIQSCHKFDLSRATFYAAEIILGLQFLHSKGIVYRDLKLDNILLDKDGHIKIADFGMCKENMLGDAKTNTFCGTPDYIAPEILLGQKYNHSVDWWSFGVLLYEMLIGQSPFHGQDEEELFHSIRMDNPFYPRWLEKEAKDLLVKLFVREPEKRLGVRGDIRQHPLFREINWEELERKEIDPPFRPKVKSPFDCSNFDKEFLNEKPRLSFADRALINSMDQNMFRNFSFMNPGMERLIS

Regarding `Ic1cccc(CSc2nnc(-c3ccncc3)o2)c1`, the residual activity (in general, the signal under treatment as a percentage of the control signal) turned out to be 100% in test [1]; 104% in test [2]; 85% in test [3]; 74% in test [4]; 56% in test [5]; 85% in [6]. Moreover, the residual activity in [7] is 89%; in test [8] it was 96%; in [9], 124%; in [10], 98%; in [11], 59%; in [12], 62%. Besides, the residual activity in [13] was 68%; in test [14] it was 58%; in test [15] it was 109% (inactive); in test [16] it was 107%; in [17], 72%; in test [18], 71%. Also, the residual activity in [19] turned out to be 97%; in test [20] it was 98%.
As for `Cc1nc(-c2ccccc2)c(-c2ccncc2)o1`, the residual activity in test [1] came out at 103%; in test [2] it was 94%; in [3], 35%; in test [4], 24%; in test [5], 20%; in [6], 96%. For the same compound, the residual activity in test [7] turned out to be 91%; in test [8] it was 94%; in test [9] it was 128%; in [10], 112%; in test [11], 101%; in test [12], 90%. The residual activity in [13] was 107%; in test [14], 103%; in test [15], 108% (inactive); in [16] it was 103%; in test [17] it was 113%; in test [18] it was 80%. The residual activity was found to be 103% in test [19] and 94% in test [20].
For `Cn1nc2c3c(cccc31)C(=O)c1ccccc1-2`, the residual activity was 90% in test [1]; 41% in [2]; 2% in test [3]; 72% in [4]; 53% in test [5]; 96% in test [6]. Besides, the residual activity in [7] amounted to 92%; in [8], 111%; in test [9], 106%; in test [10], 106%; in test [11], 88%; in test [12] it was 89%. Besides, the residual activity was 97% in test [13]; 86% in test [14]; 105% (inactive) in test [15]; 105% in test [16]; 61% in test [17]; 54% in test [18]. For the same compound, the residual activity in test [19] came to 108%; in [20], 92%.
